Data on 25 molecules can be found in PubChem BioAssay (NCATS).

Several values for one entry are separate records, joined by “and”; a condition that tells them apart may be missing. Equal values may be shown once. Results filed as inconclusive are left out. Unmarked numbers belong to inactive results. Activity calls are given as the source filed them. Unless noted, calls follow the shape of the dose curve; as a rule, active = well fitted curve in the direction sought with a large enough effect; inconclusive = small, poorly fitted or top-dose-only effect, or another doubt; inactive = no such curve, though single readings can be large; an effect the other way counts as inactive or inconclusive.

The target of experiment [1] is Protein phosphatase 1D (Homo sapiens) (UniProt O15297). In words: RapidFire Mass Spectrometry qHTS Assay for Modulators of WT P53-Induced Phosphatase 1 (WIP1) (AID 1347424).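 Also: amount of dephosphorylated VEPPL-S-QETFS peptide product formed by WIP1; series mostly up to about 63 µM; plate controls were DMSO wells for no effect and GSK830371 inhibitor control at 10 µM for full effect.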 The essentials: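 10 nM WIP1 preincubated with compounds 1 hr at room temperature in pH 7.5 Tris buffer with 30 mM MgCl2, 1 mM TCEP; 2 uM VEPPL-pS-QETFS phosphopeptide for 5 min, formic acid quench; dephosphorylated product quantified by RapidFire MS against labelled standard.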
Background: Quantitative high-throughput screening tests each substance at several concentrations.

For experiment [2] the target is unchanged. In words: Rhodamine-PBP qHTS Assay for Modulators of WT P53-Induced Phosphatase 1 (WIP1) (AID 1347425). Also: % of control where 0% means no effect. The gist of the method:
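Read-out: Rhodamine-PBP fluorescence (ex 525/em 598 nm) for released Pi, read each minute for 11 min after adding 10 uM VEPPL-pS-QETFS; signal taken as f1 minus pre-substrate f0. Enzyme 5 nM WIP1 with 1 hr room-temperature compound preincubation.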

Experiment [3] can be described thus: Primary qHTS for inhibitors of SARS-S pseudo-typed particle cell entry (AID 1479145; calls by dose curve; also: series mostly up to about 57 µM; % is scaled to controls: 0 for no effect and ±100 for the full control effect; nearly all actives have a fitted effect of over 45% in size).
Experiment [4] in a line: Primary qHTS for Huh7 cytotoxicity: counterscreen for inhibitors of MERS-S pseudotyped particle cell entry (AID 1479147; calls by dose curve).
Experiment [5] in a line: Primary qHTS for Vero E6 cytotoxicity: counterscreen for inhibitors of SARS-S pseudo-typed particle cell entry (AID 1479150; calls by dose curve).
Experiment [6] in a line: Primary qHTS for inhibitors of La Crosse Virus (LACV) - induced cell death in SH-SY5Y cells (AID 1508616).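 Also: top concentration of the series differs between compounds; 0% = infected DMSO wells and 100% = uninfected DMSO wells; higher means more rescue of cells from virus-induced death.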 The essentials: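 SH-SY5Y cells (6000/well) plated 24 h, then given compounds by pin transfer and LACV at 0.01 MOI for 6 days at 37C. Viability measured by ATPLite luminescence, normalized to infected DMSO and uninfected DMSO.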
The target in experiment [7] is Calcium and integrin-binding protein 1 (Homo sapiens) (UniProt Q99828). In words: Primary qHTS for Identification of Calcium Integrin Binding Protein 1 (CIB1) Competitor (AID 1508620). Also: top concentration of the series differs between compounds; % is scaled to controls: 0 for no effect and ±100 for the full control effect. The essentials: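 Fluorescence polarization competition: GST-tagged CIB1 (1 uM final) preincubated with compound 15 min at room temperature, then FITC-labelled alphaIIb peptide (100 nM final) added. After 15 min at room temperature, polarization read at Ex 480/Em 540.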

Experiment [8] can be described thus: A High-Content qHTS Against Drug Library for the Identification of Small Molecules that Inhibit DYT1 Early Onset Primary Dystonia-Associated Cell Pathology (AID 1645839; calls by dose curve; also: series mostly up to about 46 µM). The essentials: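 Flp-In T-REx 293 cells with tetracycline-inducible EGFP-delE hTOR1A (WT EGFP-hTOR1A as reference), 800 cells/well; compound added with tetracycline, 48 h at 37 C. Fixed, permeabilized cells imaged; %pathology (punctate TorsinA) primary, cell count counterscreen.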

For experiment [9], the target named is Cytochrome P450 2D6 (Homo sapiens) (UniProt P10635). In words: Cytochrome P450 family 2 subfamily D member 6 (CYP2D6) small molecule antagonists: luciferase biochemical (cell-free) qHTS assay (AID 1645840; active = well fitted curve in the direction sought with a large enough effect in the repeat runs; an effect the other way counts as inactive or inconclusive; also: nearly all actives have a fitted effect of over 55% in size; also: potency is read from the fitted curve at half-maximal effect). The essentials:
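P450-Glo luminescent screen: recombinant CYP2D6 enzyme–proluciferin substrate mix preincubated with compound 10 min at room temperature, then NADPH regeneration added for 1 h at room temperature. Detection reagent added for 20 min; luciferin light read as relative luminescence units.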

Experiment [10] is described as follows: Primary qHTS for inhibitors of MERS-S pseudo-typed particle cell entry (AID 1479149; calls by dose curve; also: nearly all actives have a fitted effect of over 60% in size; also: potency is read from the fitted curve at half-maximal effect).
A short description of experiment [11]: Primary qHTS for small molecule stabilizers of the endoplasmic reticulum resident proteome: Secreted ER Calcium Modulated Protein (SERCaMP) assay (AID 1508630). Also: % is scaled to controls: 0 for no effect and ±100 for the full control effect. The essentials: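 GLuc-SERCaMP-expressing SH-SY5Y cells, pretreated 16 h with compound, are challenged with thapsigargin to empty ER calcium stores; after 4 h, coelenterazine is added directly to the medium and luminescence is imaged.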

The nature of experiment [12]: Counterscreen qHTS for small molecule stabilizers of the endoplasmic reticulum resident proteome: GLuc-NoTag assay (AID 1508627). Also: potency is read from the fitted curve at half-maximal effect. The gist of the method:
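SH-SY5Y cells stably expressing constitutively secreted GLuc without SERCaMP tag, exposed to compound for 19 hr, then to 100 nM thapsigargin for 4 hr at 37C. Medium luciferase was read by coelenterazine luminescence without lysis.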
On the technique in general: Counterscreens check selectivity or assay interference.

Experiment [13] in a line: Confirmatory qHTS for small molecule stabilizers of the endoplasmic reticulum resident proteome: Secreted ER Calcium Modulated Protein (SERCaMP) assay (AID 1508628). Also: nearly all actives have a fitted effect of over 40% in size. Also: potency is read from the fitted curve at half-maximal effect. The gist of the method: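 SH-SY5Y cells stably expressing GLuc-SERCaMP, treated 16 h with compound (primary 1.53, 7.67, 38.3 uM; confirmation 11 concentrations, up to 76.6 uM), then 100 nM thapsigargin for 4 h. Secreted Gaussia luciferase in medium read by coelenterazine luminescence.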

Experiment [14] is described as follows: Cell Viability qHTS for small molecule stabilizers of the endoplasmic reticulum resident proteome (AID 1508629).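 Also: human SH-SY5Y neuroblastoma cells carrying the GLuc-SERCaMP reporter; compound exposure about 46 h in total before the viability read; % is scaled to controls: 0 for no effect and ±100 for the full control effect.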 The following applies: cell viability counter-screen, 100 nM thapsigargin for final 4 h.
The target in experiment [15] is Calcium and integrin-binding protein 1 (Homo sapiens) (UniProt Q99828). In words: Confirmatory qHTS for Identification of Calcium Integrin Binding Protein 1 (CIB1) Competitor (AID 1508617). Also: potency is read from the fitted curve at half-maximal effect; nearly all actives have a fitted effect of over 65% in size. The essentials:
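Fluorescence polarization competition: CIB1-GST (1 uM final) in 5 mM HEPES pH 7.4, 125 mM NaCl, 5 mM CaCl2, 0.01% Tween20 preincubated 15 min RT with compound (up to 114 uM), then FITC-alphaIIb peptide (100 nM) added, 15 min RT.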

Chain of Cytochrome P450 2D6 (Homo sapiens) (P10635 whole entry, looked up): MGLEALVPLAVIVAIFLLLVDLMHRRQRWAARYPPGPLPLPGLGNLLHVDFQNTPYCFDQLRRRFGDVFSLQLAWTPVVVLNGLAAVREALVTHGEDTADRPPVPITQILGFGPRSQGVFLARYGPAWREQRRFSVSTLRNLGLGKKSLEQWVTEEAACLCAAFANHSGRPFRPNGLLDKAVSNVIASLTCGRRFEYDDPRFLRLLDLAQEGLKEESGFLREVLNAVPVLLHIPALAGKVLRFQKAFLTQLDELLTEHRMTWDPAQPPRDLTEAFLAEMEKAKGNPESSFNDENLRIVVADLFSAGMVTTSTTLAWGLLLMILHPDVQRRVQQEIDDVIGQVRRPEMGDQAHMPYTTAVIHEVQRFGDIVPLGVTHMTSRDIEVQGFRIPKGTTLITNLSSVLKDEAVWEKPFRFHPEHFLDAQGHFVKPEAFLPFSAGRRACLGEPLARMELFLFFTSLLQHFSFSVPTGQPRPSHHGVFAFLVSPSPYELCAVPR
Chain of Calcium and integrin-binding protein 1 (Homo sapiens) (Q99828 whole entry, looked up): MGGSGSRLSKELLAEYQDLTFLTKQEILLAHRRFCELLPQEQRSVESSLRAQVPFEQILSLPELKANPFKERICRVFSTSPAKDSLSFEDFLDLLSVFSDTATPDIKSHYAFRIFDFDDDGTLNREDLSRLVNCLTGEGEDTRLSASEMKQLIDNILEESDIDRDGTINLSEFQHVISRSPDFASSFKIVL
Chain of Protein phosphatase 1D (Homo sapiens) (O15297 whole entry, looked up): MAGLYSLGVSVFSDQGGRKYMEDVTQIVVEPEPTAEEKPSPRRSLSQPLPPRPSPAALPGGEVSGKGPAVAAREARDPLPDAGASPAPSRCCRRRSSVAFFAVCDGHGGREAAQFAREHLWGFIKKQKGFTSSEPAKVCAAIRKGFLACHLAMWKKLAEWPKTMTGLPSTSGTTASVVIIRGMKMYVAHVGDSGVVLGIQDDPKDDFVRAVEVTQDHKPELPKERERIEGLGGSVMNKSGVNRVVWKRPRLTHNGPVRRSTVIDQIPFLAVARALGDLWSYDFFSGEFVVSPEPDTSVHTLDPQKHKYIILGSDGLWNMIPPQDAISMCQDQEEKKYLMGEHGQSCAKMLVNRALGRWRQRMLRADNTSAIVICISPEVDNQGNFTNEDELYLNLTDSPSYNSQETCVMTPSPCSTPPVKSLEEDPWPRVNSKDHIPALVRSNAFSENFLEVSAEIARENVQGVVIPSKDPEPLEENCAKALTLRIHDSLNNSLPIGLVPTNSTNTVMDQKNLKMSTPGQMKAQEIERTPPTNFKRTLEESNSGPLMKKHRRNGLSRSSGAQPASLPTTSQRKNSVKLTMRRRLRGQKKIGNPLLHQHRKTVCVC

With `O=c1n(Cl)c(=O)n(Cl)c(=O)n1Cl`, the Potency entry in experiment [1], in experiment [3], in experiment [4], in experiment [5], in experiment [7] and in experiment [9] was “inactive” each time. Besides, the call in [2], in experiment [6] and in [8] was inactive.
Turning to `C#C[C@]1(O)C=C[C@H]2[C@@H]3CCC4=CC(=O)CC[C@@H]4[C@H]3CC[C@@]21CC`, the Potency result in experiment [1], in experiment [4], in [10], in experiment [5] and in [7] was “inactive” each time. Also, the molecule was classed as inactive in [2], in experiment [6], in [11] and in [8].
On to `CCCCCCCCCCCC[N+](C)(C)CCOc1ccccc1`, for which the Potency entry in [1] and in experiment [4] was “inactive” in each case. In addition, the call in experiment [2], in experiment [6] and in experiment [11] was inactive. Further, the values for the Potency in experiment [10] and in [9] were 22.4 µM (active) and 1.74 µM (active), respectively.
On to `NC1(c2ccccc2)CCCCC1`, for which the Potency entry in experiment [1], in experiment [7] and in [12] was “inactive” in each case. The call in experiment [2], in [6] and in experiment [8] was inactive. Besides, the Potency in experiment [13] is 56.2 µM (active); in [9], 28 µM (active).
Consider `CC(C)=CCN1CC[C@@]2(C)c3cc(O)ccc3C[C@@H]1[C@@H]2C`, for which the Potency entry in experiment [1], in experiment [7] and in experiment [12] was “inactive” throughout. Further, the molecule was called inactive in experiment [2], in experiment [6] and in [8]. The results for the Potency in experiment [13] and in experiment [9] were 28.2 µM (active) and 0.176 µM (active), respectively. In addition, the max response in experiment [14] is -7.58%.
As to `CN1C2CCC(C)(C)C1CC(OC(=O)C(O)(c1cccs1)c1cccs1)C2` (stereo not drawn), the Potency result in experiment [1], in [4], in experiment [5], in experiment [7] and in experiment [12] was “inactive” throughout. Besides, the molecule was called inactive in [2] and in experiment [6]. Also, the max response in experiment [14] is -12.1%. The Potency in experiment [9] was 13.8 µM (active).
`Clc1ccc(CSC(Cn2ccnc2)c2ccc(Cl)cc2Cl)cc1` (stereo not drawn): the Potency entry in experiment [1], in experiment [4] and in experiment [7] was “inactive” each time. In addition, the molecule was called inactive in experiment [2] and in [6].
Turning to `CCOC(=O)c1ncn2c1CN(C)C(=O)c1c(I)cccc1-2`, the Potency entry in [1], in [4], in experiment [5], in [7] and in [9] was “inactive” throughout. Moreover, the molecule was called inactive in experiment [2], in experiment [6] and in experiment [8].
As to `Oc1ccc2[nH]cc(CCCCN3CC=C(c4ccccc4)CC3)c2c1`, the Potency result in experiment [1], in experiment [7] and in [12] was “inactive” each time. In addition, the molecule was called inactive in [2] and in experiment [6]. The Potency was 12.6 µM (active) in [13] and 0.195 µM (active) in experiment [9].
Consider `CN1[C@@H]2CC[C@H]1CC(OC(=O)c1cc(Cl)cc(Cl)c1)C2` (stereo partly drawn), for which the Potency entry in [1], in experiment [7], in experiment [12] and in experiment [13] was “inactive” in each case. The outcome in experiment [2] and in [6] was inactive. Further, in experiment [14], the max response is -1.72%.
In the case of `CC(C(O)c1ccccc1)N(C)C/C=C/c1ccccc1` (stereo not drawn), the Potency result in experiment [1], in experiment [4], in experiment [5] and in experiment [7] was “inactive” in each case. Further, the molecule was classed as inactive in experiment [2], in [6] and in experiment [8]. Besides, the Potency in experiment [9] is 0.0389 µM (active).
Take `OC(c1ccccc1)(c1ccccc1)C1CCNCC1`: the Potency entry in [1], in experiment [7] and in experiment [12] was “inactive” throughout. In addition, the outcome in experiment [2], in experiment [6] and in [8] was inactive. Further, the Potency in experiment [13] is 15.8 µM (active). Besides, the max response in experiment [14] is -6.14%.
Turning to `C[C@@H]1O[C@@H](O[C@@H]2C=C3CC[C@@H]4[C@H](CC[C@]5(C)[C@@H](c6ccc(=O)oc6)CC[C@]45O)[C@@]3(C)CC2)[C@H](O)[C@H](O)[C@H]1O`, the Potency result in [1], in experiment [3], in experiment [10], in [7] and in experiment [9] was “inactive” throughout. The call in [2] and in experiment [8] was inactive.
With `Nc1ccc(Cl)cc1C(=O)c1ccccc1F`, the Potency entry in experiment [1] and in experiment [7] was “inactive” in each case. Further, the molecule was classed as inactive in experiment [2] and in experiment [6].
`O=C(CCCN1CCC(n2c(=O)[nH]c3ccccc32)CC1)c1ccc(F)cc1`: the Potency result in experiment [1], in experiment [4] and in [5] was “inactive” each time. In addition, the result in experiment [2] and in experiment [6] was inactive.
With `CCOC(=O)c1cncn1C(C)c1ccccc1` (stereo not drawn), the Potency result in [1], in [3], in [4], in [5], in experiment [7] and in [9] was “inactive” in each case. Also, the result in [2], in [6] and in experiment [8] was inactive.
For the molecule `Clc1ccc(C(OCCN2CCCCC2)c2ccccc2)cc1` (stereo not drawn), the Potency entry in experiment [1], in experiment [4], in [5] and in [7] was “inactive” each time. In addition, the molecule was called inactive in experiment [2] and in experiment [6].
On to `O=C1CN2CCOC2(c2ccccc2Cl)c2cc(Cl)ccc2N1` (stereo not drawn), for which the Potency result in experiment [1], in [4], in experiment [5] and in experiment [7] was “inactive” each time. For the same molecule, the result in experiment [2], in experiment [6] and in [11] was inactive.
Turning to `C[C@@H]1C[C@@H]([C@H](O)CC2CC(=O)NC(=O)C2)C(=O)[C@@H](C)C1`, the Potency result in experiment [1] and in experiment [7] was “inactive” in each case. The call in experiment [2] and in experiment [6] was inactive. In addition, the Potency in experiment [12] is 1.58 µM (active) and 1.12 µM (active); in experiment [13], 0.224 µM (active).
Take `CN(C)CCc1c[nH]c2cccc(O)c12`: the Potency result in [1] was “inactive”. For the same molecule, the call in experiment [2], in experiment [6], in experiment [11] and in [8] was inactive. Besides, the Potency in experiment [15] was 126 µM (active); in [9] it was 12.5 µM (active).
With `O=C1NCN(c2ccccc2)C12CCN(CCCOc1ccc(F)cc1)CC2`, the Potency result in experiment [1] and in [7] was “inactive” in each case. The molecule was called inactive in [2] and in experiment [6]. Besides, the Potency was 8.91 µM (active) in experiment [12]; 2.51 µM (active) and 3.16 µM (active) in experiment [13]; 0.347 µM (active) in experiment [9]. Moreover, in [14], the max response was -6.39%.
As to `CC[C@H]1C[C@H]2[C@@H]3CCC4=CC(=O)CC[C@@H]4[C@H]3CC[C@]2(C)[C@H]1O`, the Potency result in [1], in experiment [4], in experiment [5], in [7] and in experiment [9] was “inactive” throughout. The call in experiment [2], in experiment [6], in [11] and in experiment [8] was inactive.
Take `C=CC[C@]1(O)CC[C@H]2[C@@H]3CCC4=CC(=O)CCC4=C3C=C[C@@]21C`: the Potency result in [1], in experiment [4], in experiment [5] and in [7] was “inactive” each time. The result in experiment [2], in [6], in experiment [11] and in [8] was inactive.
For the molecule `c1cc2c(c(N3CCNCC3)c1)OCCO2`, the Potency result in experiment [1], in [7], in experiment [12] and in experiment [13] was “inactive” each time. Besides, the call in [2], in [6] and in [8] was inactive. The max response in experiment [14] was 5.26%.
Regarding `CC(C)C(Br)C(=O)NC(N)=O` (stereo not drawn), the Potency result in experiment [1], in [4], in [10], in experiment [5], in experiment [7] and in experiment [9] was “inactive” each time. Moreover, the result in experiment [2], in experiment [6], in experiment [11] and in experiment [8] was inactive.
